HepG2 tox: counter-screen for TGF-b inhibitors: cytotoxicity in HepG2 cells; HepG2 CAGA-GFP viability, ATP luminescence, 18 h; Potency, µM (series often up to 46.1 µM), usual class: cytotoxic; 410,000 compounds, 0.76% hits; AID 588856
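HepG2 CAGA-GFP cells (1000/well, DMEM with 1% FBS) received compound, then TGF-beta at 500 pg/mL final, and were incubated 18 hours at 37 degrees C. Viability was read by CellTiter-Glo luminescence. Media-only wells were set as complete cell-killing and DMSO as no toxicity.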
HT1080NT lethal: kills 2HG-producing HT-1080-NT fibrosarcoma cells. HT-1080-NT fibrosarcoma viability, CellTiter-Glo ATP luminescence, 48 h. Potency, µM (titrated, usually from 46.1 µM), hits mostly cytotoxic. 360,000 compounds, 1.6% hits;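 note: NT is the 2HG producing partner of a matched IDH1 knockdown line; nearly all actives have a fitted effect of over 55% in size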
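HT-1080-NT fibrosarcoma cells (2HG-overproducing), 750 cells/well in RPMI with 5% FBS, dosed after 2 h and incubated 48 h at 37C. CellTiter-Glo luminescence normalized to DMSO and no-cell wells; concentration-response curves fitted and classed.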
HT1080 IDH1KD tx: toxicity to HT-1080 IDH1 knockdown cells (counter line); HT-1080 IDH1 knockdown viability, ATP luminescence, 48 h; Potency, µM (highest dose often 46.1 µM), usual class: cytotoxic; 360,000 compounds, 2% hits; AID 686971
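In this qHTS, HT-1080 cells depleted of IDH1 are exposed for 48 h at 37 °C to compound titrations. Toxicity is scored from CellTiter-Glo luminescence, with DMSO as full viability and medium alone as none.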
TGFb SMAD3 inh: inhibitors of TGF-b signaling. HepG2 CAGA-GFP TGF-b/SMAD3 reporter, GFP fluorescence, 18 h; TGF-beta stimulated, 500 pg/mL final. Potency, µM (titrated, usually from 46.1 µM), most hits filed as inhibitors. 410,000 compounds, 1.2% hits; note: nearly all actives have a fitted effect of over 65% in size
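Inhibition of TGF-beta-driven CAGA-GFP reporter expression in HEPG2 cells is measured by cellular GFP fluorescence after 18 h stimulation with 500 pg/mL recombinant TGF-beta in 1% FBS medium at 37 degrees C.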
DT40 TDP1 CPT: growth inhibition of DT40 Tdp1-/-;hTDP1 cells with camptothecin (screen for TDP1 inhibitors). chicken DT40 Tdp1-/-;hTDP1 cells + 20 nM CPT, ATP luminescence, 48 h. Potency, µM (titrated, usually from 46.2 µM), hits mostly inhibitors. 420,000 compounds, 12% hits. AID 686979; note: nearly all actives have a fitted effect of over 55% in size
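Chicken DT40 Tdp1-/- cells complemented with human TDP1, 400 cells/well, exposed to compounds plus 20 nM camptothecin for at least 48 h at 37 C; viability read as ATP content by CellTiter-Glo luminescence.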
DT40 TDP1 no CPT: qHTS for Inhibitors of human tyrosyl-DNA phosphodiesterase 1 (TDP1): qHTS in cells in absence of CPT | DT40 Tdp1-/- hTDP1 cells, no CPT, ATP luminescence, 48 h | Potency, µM (titrated, usually from 46.2 µM), most hits filed as inhibitors | 420,000 compounds, 15% hits | AID 686978, 2013; note: nearly all actives have a fitted effect of over 55% in size
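Stably hTDP1-transfected Tdp1-null chicken DT40 cells were treated with library compounds minus camptothecin and grown for at least 48 hr at 37 °C, after which cellular ATP was quantified by luminescence.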
Hits are given with their value; 0 = inactive; ? = inconclusive; - = no result shown; ! = a repeat was not active; [ ] = another dose, or the depositor's remark. Shown are actives, neighbours in structure and some others; about 17% of the full set was active somewhere. Calls come from the whole dose curve; as a rule, active = well fitted curve in the direction sought with a large enough effect; inconclusive = small, poorly fitted or top-dose-only effect, or another doubt; inactive = no such curve, though single readings can be large; an effect the other way counts as inactive or inconclusive.

SMILES | HepG2 tox | HT1080NT lethal | HT1080 IDH1KD tx | TGFb SMAD3 inh | DT40 TDP1 CPT | DT40 TDP1 no CPT
Cc1ccc(-n2cnc3cc(C(=O)NC4CCCCCC4)ccc32)c(C)c1 | 0 | - | - | ? | ? | 16µM
CC(C)c1ccc(C2=CC(c3ccc(C(C)C)cc3)n3nnnc3N2)cc1 (configuration not stated) | 0 | - | - | 0 | 15µM | 15µM
COc1cc(-c2nc(SCC(=O)Nc3ccc4c(c3)OCO4)c(-c3ccccc3)[nH]2)cc(OC)c1OC | 0 | - | - | 0 | ? | 16µM
CCOC(=O)C1=C(C)NC(C)=C(C(=O)OCC)C1c1ccc(OC)cc1 | 0 | 0 | 0 | 0 | 15µM | 23µM
Cn1c(=O)oc2cc(S(=O)(=O)NCc3ccc(F)cc3)ccc21 | 0 | 0 | 0 | 0 | 0 | 0
N#Cc1cccc(NC(=O)CNc2cc(S(=O)(=O)N3CCOCC3)ccc2N2CCCC2)c1 | 0 | 0 | 0 | 0 | ? | 23µM
Cc1noc(C)c1COc1ccc(C(=O)O)cc1 | 0 | ? | 0 | 0 | 0 | 0
Fc1cc(F)c2ncc3c(-c4ccccc4)nn(-c4cccc(Cl)c4)c3c2c1 | 0 | - | - | 0 | 0 | 0
CCOc1ccc(CCN2C(=O)C(=O)N([C@@H](CC(C)C)CN3CCC[C@H]3CN3C(=O)C(=O)NC[C@@H]3Cc3ccccc3)C[C@@H]2Cc2ccccc2)cc1 | - | ? | ? | - | 16µM | 16µM
CCOC(=O)C1CCCN(C(=O)CCc2nc3sc4c(c3c(=O)[nH]2)CCCC4)C1 (configuration not stated) | 0 | 0 | 0 | 0 | ? | 0
CCCCCCCCOC(=O)/C=C/c1c(C)[nH]c(=O)[nH]c1=O | 0 | 0 | 0 | 0 | ? | 7.3µM
Cc1nn(-c2ccccc2)c(C)c1/C=N/Nc1nc2ccccc2[nH]1 | 0 | ? | 18µM | ? | 18µM | 23µM
O=C1C(Cc2ccccc2)NC(=S)N1Cc1ccccc1 (configuration not stated) | 0 | 0 | 0 | 0 | 0 | 0
CC(=O)OC1CC[C@@]2(C)C(CC[C@@]3(C)C2CC=C2C4CC(C)(C)CC[C@]4(C(=O)O)CC[C@@]23C)C1(C)C (some centres not stated) | - | - | - | - | 0 | 0
Cc1ccc(-c2cn3ccc(C)cc3n2)cc1 | 0 | - | - | 0 | ? | ?
Cc1ccc(OCC(=O)NCC2(N3CCOCC3)CCCCC2)cc1C | 0 | - | - | 0 | 21µM | 16µM
O=C(CN1CCN(Cc2ccccc2Cl)CC1)N/N=C/c1ccco1 | 0 | 0 | 0 | 0 | 0 | 0
CCC(Sc1ccc2nnc(-c3ccc(OC)c(OC)c3)n2n1)C(=O)O (configuration not stated) | 0 | 0 | 0 | 0 | 0 | 0
CCc1ccc(NC(=O)c2cnn(-c3ccccc3)c2-n2cccc2)cc1 | 0 | - | - | ? | 18.4µM | ?
C[C@H]1CN=C(Nc2ccccc2)N1CC1CCC1 | 0 | 0 | 0 | 0 | 0 | 0
CC(=O)c1cccc(NC(=O)COc2ccc3oc(=O)cc(C)c3c2)c1 | 0 | 0 | 0 | 0 | 18µM | ?
COc1cccc(CNCCO)c1OCc1ccccc1Cl | 0 | 0 | 0 | 0 | 0 | 0
O=C(CNC(=O)c1ccc(S(=O)(=O)N2CCCC2)cc1)N/N=C/c1ccccc1Cl | 0 | 0 | 0 | 0 | ? | 13µM
CC(C(=O)Nc1ccc(N2CCOCC2)cc1)N1C(=O)NC(C)(C)C1=O (configuration not stated) | 0 | 0 | 0 | 0 | 0 | 0
COc1ccc(-c2nc3ccc(N4CCCC4)cc3c(=O)[nH]2)cc1OC | 0 | 0 | 0 | 0 | 13µM | 21µM
SMILES | HepG2 tox | HT1080NT lethal | HT1080 IDH1KD tx | TGFb SMAD3 inh | DT40 TDP1 CPT | DT40 TDP1 no CPT
COc1cc(C2c3c(-c4ccccc4O)n[nH]c3C(=O)N2Cc2ccncc2)ccc1O (configuration not stated) | 0 | - | - | 0 | 0 | 0
CC1=C(C(=O)Nc2ccc(C)cc2C)C(c2cc(Br)ccc2F)n2ncc(C(=O)Nc3ccc(C)cc3)c2N1 (configuration not stated) | 0 | - | - | 0 | ? | 12µM
CCCCOc1ccc(S(=O)(=O)N2CCCCCC2)cc1 | 0 | 0 | 0 | 0 | 0 | 0
O=S(=O)(c1ccc(-c2cc(C(F)(F)F)on2)s1)N1CCN(c2ccc(F)cc2)CC1 | 0 | - | - | 0 | ? | ?
O=C(Nc1cccs1)Nc1cc(C(F)(F)F)ccc1Cl | 0 | - | - | - | ? | 16µM
COc1cc(/C=N/NC(=O)c2ccc(CSc3nc4ccccc4[nH]3)cc2)cc(OC)c1OC | 0 | 0 | 0 | 0 | 18µM | 13µM

Screening results from PubChem.
